Measured values reported in PubChem BioAssay (NCI).
“And” between values parts separate entries of the source, which are not always exact repeats. Identical values can stand only once. The panel holds about 83,000 compounds, 20% with a hit somewhere; the sample as a whole holds those more often.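 In brief: 96-well plates, 48 h treatment, single concentration, percent growth endpoint.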 A number with no mark means an inactive call. The source made the active and inactive calls.

Tested on: HS 578T breast
Test: NCI-60 one-dose screen, 48 h (100 = growth as untreated, 0 = no growth, -100 = all killed)
Details: 0.01 µM
Method: Growth inhibition of the HS 578T human tumor cell line is measured as a screen for anti-cancer activity. Cells are grown in 96 well plates and exposed to the test compound for 48 hours. Compounds are tested at a single concentration, which is 10^-5 M for most compounds. The reported endpoint is percent growth (GI% or GIPRCNT), where numbers from 0 - 100% represent growth inhibition, and numbers from -100% - 0 represent cell death. For example, a value of 40 represents 60% growth inhibition. A value of 0 means no net growth occurred over the course of the experiment. A value of -40 indicates 40% of cells at the beginning of the experiment died by the end of the experiment. A value of -100 means all cells are dead at the end of the experiment.
NCI-60 Human Tumor Cell Lines Screen was performed using the standard one-dose NCI protocol, which is described in more detail at https://dtp.cancer.gov/discovery_development/nci-60/default.htm.
Compounds with GIPRCNT values below 10 were considered active. Activity score was based on GIPRCNT using the following formula: […]
Score is 0 for GIPRCNT values of 100 or above, 50 for GIPRCNT values of 0, and 100 for GIPRCNT values of -100.

Row | SMILES | growth
1 | CC(=O)O[C@H]1C(=O)[C@@]2(C)[C@H]([C@H](OC(=O)c3ccccc3)[C@]3(O)C[C@H](OC(=O)[C@H](O)[C@@H](NC(=O)c4ccccc4)c4ccccc4)C(C)=C1C3(C)C)[C@]1(OC(C)=O)CO[C@@H]1C[C@@H]2O | -47.1% (active)

Same assay, conditions: 2.5 µM

Row | SMILES | growth
2 | CC(=O)O[C@H]1C(=O)[C@@]2(C)[C@H]([C@H](OC(=O)c3ccccc3)[C@]3(O)C[C@H](OC(=O)[C@H](O)[C@@H](NC(=O)c4ccccc4)c4ccccc4)C(C)=C1C3(C)C)[C@]1(OC(C)=O)CO[C@@H]1C[C@@H]2O | -18.5% (active)

Same assay, conditions: 5 µM

Row | SMILES | growth
3 | CC(=O)O[C@H]1C(=O)[C@@]2(C)[C@H]([C@H](OC(=O)c3ccccc3)[C@]3(O)C[C@H](OC(=O)[C@H](O)[C@@H](NC(=O)c4ccccc4)c4ccccc4)C(C)=C1C3(C)C)[C@]1(OC(C)=O)CO[C@@H]1C[C@@H]2O | -14.2% (active)

Same assay, conditions: 10 µM

Row | SMILES | growth
4 | CC(=O)O[C@H]1C(=O)[C@@]2(C)[C@H]([C@H](OC(=O)c3ccccc3)[C@]3(O)C[C@H](OC(=O)[C@H](O)[C@@H](NC(=O)c4ccccc4)c4ccccc4)C(C)=C1C3(C)C)[C@]1(OC(C)=O)CO[C@@H]1C[C@@H]2O | -14.9% (active) and 2.62% (active)
5 | COc1ccc2c(c1)[nH]c1c(/C=C/c3ccccc3)nccc12 | 70.4%
6 | O=Nc1ccc(Nc2ccccc2)cc1 | 111%
7 | COc1ccc(C(C#N)=C2C=CC(=NO)C=C2)cc1 | 99.6%
8 | Cc1cc(O)c2c(c1O)C(=O)C13C(=C2O)C(=O)C2C(O)C1C1C(O)C3C(=O)C3=C(O)c4c(O)cc(C)c(O)c4C(=O)C321 (stereo not given) | -55.2% (active)
9 | CN(CC(=O)O)c1ccc(/C=C/c2ccnc3ccccc23)cc1 | 84.6%
10 | Nc1nc(N)c2cc(Sc3ccc4ccccc4c3)ccc2n1 | 61.7%
11 | Cc1cc(Cl)ccc1NC(=O)/C(Cl)=C1/Sc2ccccc2NC1=O | 122%
12 | CCC(C)(c1ccc(O)c(C)c1)c1ccc(O)c(C)c1 | 95%
13 | O=C(NC(=S)Nc1ccccn1)c1ccccc1 | 88.8%
14 | COc1cccc(C(c2cc3c(cc2O)OCO3)N2CCOCC2)c1OC (stereo not given) | 95.5%
15 | CCC(=O)Oc1ccc(/C=N/NC(N)=S)nc1 | 117%
16 | NCc1c(O)ccc2ccccc12 | 94.5%
17 | CN(C)c1ccc(/C=C/c2ccnc3ccccc23)cc1N | 80.2%
18 | COc1ccc2oc(-c3ccc(Cl)cc3)c(N3CCN(C)CC3)c2c1 | 28.3%
19 | O=C1c2ccccc2CCC1(Br)Br | 69.4%
20 | CCOC(=O)[C@]1(Br)CC[C@@]1(Br)C(=O)OCC | 102%
21 | O=C1c2cccc3cc([N+](=O)[O-])cc(c23)C(=O)N1CCN1CCCC1 | -25.4% (active)

Row | SMILES | growth
22 | O=S(=O)(c1cc(Cl)ccc1O)c1cc(Cl)ccc1O | 65.6%
23 | O=C1C=CC(=O)N1c1ccc(N2C(=O)C=CC2=O)cc1 | 128%
24 | S=C1SCN(CCc2ccccc2)CN1CCc1ccccc1 | 105%
25 | COc1cc(N)ccc1Nc1c2ccccc2nc2ccccc12 | 102%
26 | Cn1ncc2cc3c(Nc4ccc(Cl)cc4)cccc3nc21 | 89%
27 | N#CC(=C1C=CC(=NO)C=C1)c1ccccc1 | -18.3% (active)
28 | Cc1cc(C)c(N2C(=O)CC(Sc3ccccc3N)C2=O)c(C)c1 (stereo not given) | 81%
29 | ClCCn1c(CCl)nc2ccc(Cl)cc21 | -10.9% (active)
30 | Cc1c(-c2ccccc2)[nH]c2ccccc12 | 102%
31 | Cc1cc(N=C2C=CC(=[N+](C)C)C=C2)c(N)cc1N | 94.5%
32 | COc1ccc(N)c2c1C(=O)c1ccccc1C2=O | 107%
33 | Cn1c2nc3ccccc3c-2nc2ccccc21 | 83.4% and 87.5%
34 | N#C/C(=C/N1C(=O)/C(=C/c2ccc([N+](=O)[O-])cc2)SC1=S)c1nc2ccccc2s1 | 90.4%
35 | S=P(N1CC1)(N1CC1)N1CC1 | 113% and 126%
36 | O=C1C(Cl)=C(Cl)C(Cl)(Cl)C(Cl)C1(Cl)Cl (stereo not given) | 109%
37 | O=c1[nH]cc(/C=N\Nc2ccccc2)c(=O)[nH]1 | 81.7%
38 | CN(C)CCNc1cccc2sc3ccc(O)cc3c(=O)c12 | 69.4%
39 | O=[N+]([O-])c1cc(S(=O)(=O)Nc2ccccc2)ccc1Cl | 101%

Same assay, conditions: 100 µM

Row | SMILES | growth [%]
40 | S=P(N1CC1)(N1CC1)N1CC1 | 66
